{
  "source": "PubChem BioAssay (EPA / NIEHS)",
  "note": "Results filed as inconclusive are left out. Activity calls are given as the source filed them. How the source made its calls, unless noted: active means hit-call score of the fitted dose curve at least 0.9, where 1 is the maximum; inactive means score below 0.9. Starred links: 1 amine or outer side, 2 acyl side, 3 side chain; linkers in the order of their positions; H or OH if unused. Positions of bridges follow the written chain, without caps; N, C: chain ends. Non-standard residues stand in square brackets, D forms with d. Residues, ends and D or L forms follow the SMILES beside them. Adda = CO[C@@H](Cc1ccccc1)[C@@H](C)/C=C(C)/C=C/[C@H](N[*:1])[C@H](C)C(=O)[*:2]; dAsp(3S-Me) = C[C@H](C(=O)[*:3])[C@@H](N[*:1])C(=O)[*:2]; d(γGlu) = O=C(O)[C@@H](CCC(=O)[*:2])N[*:1]; NMeDha = C=C(NC)C(=O)O",
  "data": [
    {"target": "Nucleoli Translocation, AR (gene 367) (UniProt P10275)", "sequence (P10275 whole entry, looked up)": "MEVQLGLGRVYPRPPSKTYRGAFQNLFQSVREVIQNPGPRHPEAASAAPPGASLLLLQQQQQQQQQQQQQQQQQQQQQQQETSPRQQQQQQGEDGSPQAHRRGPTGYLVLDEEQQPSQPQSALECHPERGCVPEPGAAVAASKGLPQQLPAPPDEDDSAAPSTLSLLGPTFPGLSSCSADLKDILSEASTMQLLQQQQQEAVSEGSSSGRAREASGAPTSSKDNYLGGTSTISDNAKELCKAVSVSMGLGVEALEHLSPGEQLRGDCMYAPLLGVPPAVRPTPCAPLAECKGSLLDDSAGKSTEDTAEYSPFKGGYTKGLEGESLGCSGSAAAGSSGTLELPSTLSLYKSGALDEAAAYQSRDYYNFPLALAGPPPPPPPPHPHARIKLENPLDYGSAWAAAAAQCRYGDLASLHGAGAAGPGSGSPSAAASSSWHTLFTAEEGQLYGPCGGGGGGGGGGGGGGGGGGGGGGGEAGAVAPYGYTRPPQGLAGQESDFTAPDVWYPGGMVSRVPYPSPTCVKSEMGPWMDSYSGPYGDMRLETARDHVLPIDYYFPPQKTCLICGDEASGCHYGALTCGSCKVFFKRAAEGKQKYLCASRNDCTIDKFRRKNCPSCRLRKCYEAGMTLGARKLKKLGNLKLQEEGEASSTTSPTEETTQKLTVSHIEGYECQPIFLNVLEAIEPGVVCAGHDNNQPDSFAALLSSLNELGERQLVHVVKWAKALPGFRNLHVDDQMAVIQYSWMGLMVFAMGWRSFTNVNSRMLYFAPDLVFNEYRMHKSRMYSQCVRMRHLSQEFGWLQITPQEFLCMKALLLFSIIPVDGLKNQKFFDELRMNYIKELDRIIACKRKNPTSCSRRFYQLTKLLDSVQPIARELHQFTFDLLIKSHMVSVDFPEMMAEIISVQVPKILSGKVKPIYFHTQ", "experiment": "UPITT_HCI_U2OS_AR_TIF2_Nucleoli_Antagonist: University of Pittsburgh U2OS Androgen Receptor-Transcriptional Intermediary Factor 2 (AR-TIF2) Antagonism High Content Imaging Assay for Nucleoli Translocation (AID 2283997; active means hit-call score of the fitted dose curve at least 0.9, where 1 is the maximum)", "method_in_brief": "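Measured quantity was AR-RFP fluorescence localized to nucleoli in engineered U2OS cells also bearing TIF2-GFP, acquired on automated high-content imagers. Primary testing used 20 uM compound; actives were confirmed in triplicate wells.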", "values": [
      {"molecule": "C[n+]1ccc(-c2cc[n+](C)cc2)cc1", "outcome": "inactive"},
      {"molecule": "O=c1[nH]c2c(c(=O)n1C1CCCCC1)CCC2", "outcome": "inactive"},
      {"molecule": "CCCCC(CC)COC(=O)c1cc(Br)c(Br)c(Br)c1Br", "note": "(stereo unspecified)", "outcome": "inactive"},
      {"molecule": "O=S1OC[C@@H]2[C@H](CO1)[C@]1(Cl)C(Cl)=C(Cl)[C@]2(Cl)C1(Cl)Cl", "note": "(stereo partly specified)", "outcome": "inactive"}
    ]},
    {"target": "Nucleoli Translocation, AR (gene 367) (UniProt P10275)", "experiment": "UPITT_HCI_U2OS_AR_TIF2_Nucleoli_Agonist: University of Pittsburgh U2OS Androgen Receptor-Transcriptional Intermediary Factor 2 (AR-TIF2) Agonism High Content Imaging Assay for Nucleoli Translocation (AID 2283998; active means hit-call score of the fitted dose curve at least 0.9, where 1 is the maximum)", "method_in_brief": "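U2OS cells expressing RFP-tagged human AR and GFP-tagged TIF2; red fluorescence in nucleoli quantified by high-content imaging. Primary screen at 20 uM final (0.2% DMSO); concentration-response 0.195–50 uM (0.5% DMSO), fitted upward versus DMSO.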", "values": [
      {"molecule": "C[n+]1ccc(-c2cc[n+](C)cc2)cc1", "outcome": "inactive"},
      {"molecule": "Clc1c(Cl)c(Cl)c2c(c1Cl)Oc1c(Cl)c(Cl)c(Cl)c(Cl)c1O2", "outcome": "inactive"},
      {"molecule": "O=c1[nH]c2c(c(=O)n1C1CCCCC1)CCC2", "outcome": "inactive"},
      {"molecule": "CCCCC(CC)COC(=O)c1cc(Br)c(Br)c(Br)c1Br", "note": "(stereo unspecified)", "outcome": "inactive"},
      {"molecule": "O=S1OC[C@@H]2[C@H](CO1)[C@]1(Cl)C(Cl)=C(Cl)[C@]2(Cl)C1(Cl)Cl", "note": "(stereo partly specified)", "outcome": "inactive"}
    ]},
    {"target": "Ratio of Nucleoli Translocation and Cytoplasm, AR (gene 367) (UniProt P10275)", "sequence (P10275 whole entry, looked up)": "as above", "experiment": "UPITT_HCI_U2OS_AR_TIF2_Nucleoli_Cytoplasm_Ratio_Antagonist: University of Pittsburgh U2OS Androgen Receptor-Transcriptional Intermediary Factor 2 (AR-TIF2) Antagonism High Content Imaging Assay for Ratio of Nucleoli Translocation and Cytoplasm (AID 2283999; active means hit-call score of the fitted dose curve at least 0.9, where 1 is the maximum;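 further: antagonists lower the DHT-driven ratio of nucleolar to cytoplasmic red signal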)", "method_in_brief": "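High-content imaging quantifies the red nucleolar:cytoplasmic fluorescence ratio in U2OS cells with AR-RFP and TIF2-GFP. Final concentrations are 20 uM (screen) or 0.195–50 uM (dose response), analysed against DHT as baseline.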", "values": [
      {"molecule": "C[n+]1ccc(-c2cc[n+](C)cc2)cc1", "outcome": "inactive"},
      {"molecule": "Clc1c(Cl)c(Cl)c2c(c1Cl)Oc1c(Cl)c(Cl)c(Cl)c(Cl)c1O2", "outcome": "inactive"},
      {"molecule": "CCCCC(CC)COC(=O)c1cc(Br)c(Br)c(Br)c1Br", "note": "(stereo unspecified)", "outcome": "inactive"},
      {"molecule": "O=S1OC[C@@H]2[C@H](CO1)[C@]1(Cl)C(Cl)=C(Cl)[C@]2(Cl)C1(Cl)Cl", "note": "(stereo partly specified)", "outcome": "inactive"}
    ]},
    {"target": "Ratio of Nucleoli Translocation and Cytoplasm, AR (gene 367) (UniProt P10275)", "experiment": "UPITT_HCI_U2OS_AR_TIF2_Nucleoli_Cytoplasm_Ratio_Agonist: University of Pittsburgh U2OS Androgen Receptor-Transcriptional Intermediary Factor 2 (AR-TIF2) Agonism High Content Imaging Assay for Ratio of Nucleoli Translocation and Cytoplasm (AID 2284000; active means hit-call score of the fitted dose curve at least 0.9, where 1 is the maximum;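 further: hits raise the red nucleolar to cytoplasm ratio above vehicle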)", "method_in_brief": "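Read-out first: nucleolar-to-cytoplasm ratio of red (AR-RFP) signal, quantified by high-content imaging in U2OS cells co-expressing TIF2-GFP. Activity is scored as signal increase over DMSO. Single-point screening used 20 uM final (0.2% DMSO).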", "values": [
      {"molecule": "C[n+]1ccc(-c2cc[n+](C)cc2)cc1", "outcome": "inactive"},
      {"molecule": "Clc1c(Cl)c(Cl)c2c(c1Cl)Oc1c(Cl)c(Cl)c(Cl)c(Cl)c1O2", "outcome": "inactive"},
      {"molecule": "O=c1[nH]c2c(c(=O)n1C1CCCCC1)CCC2", "outcome": "inactive"},
      {"molecule": "CCCCC(CC)COC(=O)c1cc(Br)c(Br)c(Br)c1Br", "note": "(stereo unspecified)", "outcome": "inactive"},
      {"molecule": "O=S1OC[C@@H]2[C@H](CO1)[C@]1(Cl)C(Cl)=C(Cl)[C@]2(Cl)C1(Cl)Cl", "note": "(stereo partly specified)", "outcome": "inactive"}
    ]},
    {"tested_on": "not listed separately", "experiment": "CCTE_Shafer_MEA_acute_spike_number: CCTE's Neural Acute Assay for Total Number of Spikes, Shafer Lab (AID 2284008);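 on AC50: curve fitted for decrease in spike count so AC50 reflects inhibitors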", "method_in_brief": "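Rat primary cortical neurons on 48-well MEA plates, DIV 13 or 15, at 37 C. 40 min baseline then 40 min with compound (0.03-40 uM); spikes detected at 8x rms noise, expressed as percent change from baseline.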", "values": [
      {"molecule": "CP(=O)(O)CCC(N)C(=O)O", "note": "(stereo unspecified)", "outcome": "inactive"},
      {"molecule": "O=C(O)CNCP(=O)(O)O", "outcome": "inactive"},
      {"molecule": "C#CCN(C)[C@H](C)Cc1ccccc1", "outcome": "inactive"},
      {"molecule": "CC1(C)[C@@H](C=C(Cl)Cl)[C@@H]1C(=O)O[C@@H](C#N)c1ccc(F)c(Oc2ccccc2)c1", "AC50": "2.96 µM (active)"},
      {"molecule": "CP(=O)(O)CC[C@H](N)C(=O)O", "outcome": "inactive"}
    ]},
    {"tested_on": "not listed separately", "experiment": "CCTE_Harrill_HTTr_Viability_MCF7: CCTE's 6-hour Cell Viability Assessment for the High-Throughput Transcriptomics (HTTr) Platform, in MCF-7 cells cultured in DMEM + 10% fetal bovine serum, Harrill Lab (AID 2284010)", "method_in_brief": "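Viability measured through PI dye exclusion by high-content imaging at 6 h post-dosing.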", "values": [
      {"molecule": "[O-][Cl+3]([O-])([O-])O", "outcome": "inactive"},
      {"molecule": "Clc1c(Cl)c(Cl)c2c(c1Cl)Oc1c(Cl)c(Cl)c(Cl)c(Cl)c1O2", "outcome": "inactive"},
      {"molecule": "C=C1C(=O)N[C@H](C)C(=O)N[C@H](CC(C)C)C(=O)N[C@@H](C(=O)O)[C@H](C)C(=O)N[C@@H](CCCN=C(N)N)C(=O)N[C@@H](/C=C/C(C)=C/[C@H](C)[C@H](Cc2ccccc2)OC)[C@H](C)C(=O)N[C@@H](C(=O)O)CCC(=O)N1C", "note": "(R[Adda][d(γGlu)][NMeDha][dA][dL][dAsp(3S-Me)]-OH; lactam N-7)", "outcome": "inactive"},
      {"molecule": "FC(F)(F)c1ccc(OCCCOc2c(Cl)cc(OCC=C(Cl)Cl)cc2Cl)nc1", "outcome": "inactive"},
      {"molecule": "[Cl-].[Cl-].[Cl-].[Gd+3]", "outcome": "inactive"},
      {"molecule": "O=C1CCO1", "outcome": "inactive"},
      {"molecule": "CCCCOC(=O)N(C)SN(C)C(=O)Oc1cccc2c1OC(C)(C)C2", "outcome": "inactive"},
      {"molecule": "[Cl-].[Cl-].[Cl-].[Pr+3]", "outcome": "inactive"},
      {"molecule": "COCCOC(C)=O", "outcome": "inactive"},
      {"molecule": "O=c1[nH]c2c(c(=O)n1C1CCCCC1)CCC2", "outcome": "inactive"},
      {"molecule": "CCCCC(CC)COC(=O)c1cc(Br)c(Br)c(Br)c1Br", "note": "(stereo unspecified)", "outcome": "inactive"},
      {"molecule": "ClC=C(Cl)CCl", "outcome": "inactive"},
      {"molecule": "O=S1OC[C@@H]2[C@H](CO1)[C@]1(Cl)C(Cl)=C(Cl)[C@]2(Cl)C1(Cl)Cl", "note": "(stereo partly specified)", "outcome": "inactive"},
      {"molecule": "CNC(=O)Oc1cccc(C(C)C)c1", "outcome": "inactive"},
      {"molecule": "COP(=S)(Oc1cc(Cl)c(Br)cc1Cl)c1ccccc1", "note": "(stereo unspecified)", "outcome": "inactive"},
      {"molecule": "Cc1cc(N)ccc1N", "outcome": "inactive"},
      {"molecule": "CC(C)(C)OOC(C)(C)C#CC(C)(C)OOC(C)(C)C", "outcome": "inactive"},
      {"molecule": "O=C(O)CCCOC(=O)c1ccccc1C(=O)O", "outcome": "inactive"},
      {"molecule": "CCOP(=O)(O)OCC", "outcome": "inactive"}
    ]},
    {"tested_on": "not listed separately", "experiment": "CCTE_Harrill_HTTr_Apoptosis_MCF7: CCTE's 6-hour Apoptosis Assessment for the High-Throughput Transcriptomics (HTTr) Platform, in MCF-7 cells cultured in DMEM + 10% fetal bovine serum, Harrill Lab (AID 2284011)", "method_in_brief": "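MCF-7 cells in DMEM + 10% FBS exposed 6 h to chemicals over an eight-point dilution series. Caspase-3/7 activation imaged by high-content CellEvent Green staining; fitted bidirectionally versus DMSO.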", "values": [
      {"molecule": "[O-][Cl+3]([O-])([O-])O", "outcome": "inactive"},
      {"molecule": "Clc1c(Cl)c(Cl)c2c(c1Cl)Oc1c(Cl)c(Cl)c(Cl)c(Cl)c1O2", "outcome": "inactive"},
      {"molecule": "C=C1C(=O)N[C@H](C)C(=O)N[C@H](CC(C)C)C(=O)N[C@@H](C(=O)O)[C@H](C)C(=O)N[C@@H](CCCN=C(N)N)C(=O)N[C@@H](/C=C/C(C)=C/[C@H](C)[C@H](Cc2ccccc2)OC)[C@H](C)C(=O)N[C@@H](C(=O)O)CCC(=O)N1C", "note": "(R[Adda][d(γGlu)][NMeDha][dA][dL][dAsp(3S-Me)]-OH; lactam N-7)", "outcome": "inactive"},
      {"molecule": "FC(F)(F)c1ccc(OCCCOc2c(Cl)cc(OCC=C(Cl)Cl)cc2Cl)nc1", "outcome": "inactive"},
      {"molecule": "[Cl-].[Cl-].[Cl-].[Gd+3]", "outcome": "inactive"},
      {"molecule": "O=C1CCO1", "outcome": "inactive"},
      {"molecule": "CCCCOC(=O)N(C)SN(C)C(=O)Oc1cccc2c1OC(C)(C)C2", "outcome": "inactive"},
      {"molecule": "[Cl-].[Cl-].[Cl-].[Pr+3]", "outcome": "inactive"},
      {"molecule": "COCCOC(C)=O", "outcome": "inactive"},
      {"molecule": "O=c1[nH]c2c(c(=O)n1C1CCCCC1)CCC2", "outcome": "inactive"},
      {"molecule": "CCCCC(CC)COC(=O)c1cc(Br)c(Br)c(Br)c1Br", "note": "(stereo unspecified)", "outcome": "inactive"},
      {"molecule": "ClC=C(Cl)CCl", "outcome": "inactive"},
      {"molecule": "O=S1OC[C@@H]2[C@H](CO1)[C@]1(Cl)C(Cl)=C(Cl)[C@]2(Cl)C1(Cl)Cl", "note": "(stereo partly specified)", "outcome": "inactive"},
      {"molecule": "CNC(=O)Oc1cccc(C(C)C)c1", "outcome": "inactive"},
      {"molecule": "COP(=S)(Oc1cc(Cl)c(Br)cc1Cl)c1ccccc1", "note": "(stereo unspecified)", "outcome": "inactive"},
      {"molecule": "Cc1cc(N)ccc1N", "outcome": "inactive"},
      {"molecule": "CC(C)(C)OOC(C)(C)C#CC(C)(C)OOC(C)(C)C", "outcome": "inactive"},
      {"molecule": "O=C(O)CCCOC(=O)c1ccccc1C(=O)O", "outcome": "inactive"},
      {"molecule": "CCOP(=O)(O)OCC", "outcome": "inactive"}
    ]}
  ]
}
